# A selection: hits, their analogues and other compounds. The true share with any hit is near 3.1%.
# TROY signal inh: TROY signaling inhibition. Q293 LMP1-TROYcd NF-kB luciferase reporter, 4 h. hit rate 0.98% among 360,000. inhibition, % at 10 µM;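 active = compounds whose plate-normalised and pattern-corrected inhibition of the luciferase reporter signal at the single screening dose is 50% or more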
# LMP1 NFkB inh: Epstein-Barr LMP1 NF-kappaB reporter inhibition; LMP1-induced NF-kappaB luciferase reporter cells, luminescence; inhibition, % at 12.5 µM; hit rate 0.69% among 350,000; in the data active = inhibition above about 41%; inconclusive = no clear call, values can overlap the other calls
# PAX8 inh HTS: PAX8 transcriptional activity inhibition; RMG-I TPO-luciferase reporter, SteadyGlo, 24 h; inhibition, % at 12.6 µM; AID 652154; hit rate 1.2% among 360,000;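 active = mean replicate inhibition at least 60% with every replicate also reaching 60%; inconclusive = only one of the two criteria is met; inactive = mean below 60% and not all replicates reaching 60%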;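 also: luciferase light reporting Pax8 driven TPO promoter activity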
# TWEAK Fn14 block: inhibitors of TWEAK-Fn14 interaction signaling; TWEAK-stimulated Fn14 reporter cells, luciferase luminescence, 8 h; inhibition, % at 10 µM; hit rate 2% among 360,000; in the data active = inhibition above about 50%
# EWS-Fli block: EWS/Fli transcriptional activity inhibition; AID 651661; hit rate 0.67% among 350,000; inhibition, % at 12.6 µM; A673 NR0B1-luciferase reporter, viability-normalised;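 active = mean inhibition of at least 50% after viability correction, with every replicate also passing that limit; inconclusive = mean reaches 50% but only one of two replicates passes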;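 also: firefly luciferase signal divided by Alamar Blue viability fluorescence both relative to DMSO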
# LGR2 antag: Drosophila LGR2 receptor signaling inhibition; AID 720647; hit rate 0.35% among 380,000; inhibition, % at 9.99 µM; HEK293 LGR2, CRE-luciferase, bursicon-stimulated, 4 h;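 active = drop in luminescence signal, shown as inhibition above about 50% in the replicate tests, limit read from the data, passing the limit was not always enough; inconclusive = probably only some replicates passing the limit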;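 also: agonist challenge used bursicon conditioned medium at about half maximal strength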
# A number is an active result; . = inactive; ? = inconclusive; / = no result given; ! = not active in a repeat.
SMILES,TROY signal inh,LMP1 NFkB inh,PAX8 inh HTS,TWEAK Fn14 block,EWS-Fli block,LGR2 antag
CC(C)NC(=O)NC(=O)COc1ccc(Br)cc1Br,.,.,.,.,.,52.8
CC1Cc2cc(-c3csc(NC(=O)Cc4cccs4)n3)ccc2N1S(C)(=O)=O (stereo not drawn),75,.,/,101,/,/
C[C@H]1CN([C@@H](C)CO)C(=O)c2cccc(NC(=O)NC3CCCCC3)c2O[C@H]1CN(C)S(=O)(=O)c1ccc(Cl)cc1,/,/,72,/,.,.
C=CC[C@]12CC=CC(=O)[C@@]1(O)O[C@H](c1ccc(OC)c(OC)c1)[C@H]2C,.,.,/,66,.,?
CCOc1ccc(S(=O)(=O)NCc2ccccn2)cc1NC(=O)c1ccccc1,.,.,.,.,58,.
CC(Oc1ccccc1)C(=O)Nc1nc2c(s1)C(=O)CC(C)(C)C2 (stereo not drawn),.,.,/,.,/,.
Cc1cccc(Oc2cc(NC(=O)c3ccccc3)cc([N+](=O)[O-])c2)c1,57,.,/,59,/,/
N#Cc1ccsc1NC(=O)CSc1ncnc2ccccc12,56,.,/,.,/,/
CO[C@@H]1CN(C)C(=O)c2ccc(NC(=O)C3CCCC3)cc2OC[C@H](C)N(C(=O)CC2CC2)C[C@H]1C,/,/,.,/,.,.
CCOc1ccc(S(=O)(=O)NCc2cccnc2)cc1NC(=O)c1ccccc1,.,.,.,.,.,.
CS(=O)(=O)Nc1ccc2c(c1)[C@H]1C[C@H](CC(=O)NCc3cccnc3)O[C@H](CO)[C@H]1O2,/,/,.,/,.,.
C[C@H]1CCCCO[C@H](CN(C)C(=O)Nc2ccc(C(F)(F)F)cc2)[C@@H](C)CN([C@@H](C)CO)C(=O)c2cc(NS(=O)(=O)c3ccc(F)cc3)ccc2O1,/,/,83.9,/,.,.
Cc1cc(C(=O)COC(=O)c2ccccc2O)c(C)n1Cc1cccs1,64.0,87.2,/,102.2,/,/
CCC(=O)N1C[C@H](C)[C@H](OC)CN(C)C(=O)c2ccc(NC(=O)c3ccccc3)cc2OC[C@H]1C,/,/,.,/,.,.
C[C@@H]1CN([C@@H](C)CO)C(=O)Cc2cc(N(C)C)ccc2O[C@@H]1CN(C)S(=O)(=O)c1ccccc1,/,/,.,/,/,.
O=C1/C(=C\c2cccnc2)CCc2ccccc21,/,.,/,92,/,/
Fc1ccc(-c2nnc(-c3ccc(Cl)cc3Cl)o2)cc1,.,.,.,56,.,.
COc1ccccc1N1CCN(C(=O)CSc2ncnc3scc(-c4ccccc4)c23)CC1,.,.,.,.,/,.
CCOc1cccc(-c2nnc3sc(C4CCCCC4)nn23)c1,.,.,/,.,/,/
Cc1cc(C)c(C(=O)/C=C/c2ccc(C(C)C)cc2)c(=O)[nH]1,54.5,.,/,92.6,.,79.6
Cc1noc(C)c1NC(=O)Nc1cccc2c1O[C@H](CN(C)Cc1ccc(C(F)(F)F)cc1)[C@@H](C)CN([C@@H](C)CO)C2=O,/,/,.,/,.,.
CCCNC(=O)C[C@@H]1CC[C@@H]2[C@H](COC[C@@H](O)CN2C(=O)Nc2cccc(Cl)c2)O1,/,/,/,/,/,.
COc1ccc(S(=O)(=O)/N=C2/C=CC(=O)C(C)=C2C)cc1,.,.,/,.,/,/
O=C(Nc1nnc(-c2ccc(Cl)cc2)o1)C1CCCCC1,.,.,.,.,.,.
COc1ccc(S(=O)(=O)N2CCCc3ccccc32)cc1OC,60,.,.,56,.,.
SMILES,TROY signal inh,LMP1 NFkB inh,PAX8 inh HTS,TWEAK Fn14 block,EWS-Fli block,LGR2 antag
CN(CC(=O)N1CCCCCC1)S(=O)(=O)c1ccc(F)cc1,.,.,.,.,.,.
O=C(Nc1ccncc1)c1c(Cl)cccc1Cl,.,.,.,55,.,.
O=C(CCc1ccc(S(=O)(=O)NCc2ccccc2)cc1)NCc1ccco1,.,.,157,.,.,.
O=S(=O)(c1ccccc1F)N1CC[C@H]2[C@H](CO)Nc3ccc(C4=CCCCC4)cc3[C@H]21,/,/,95,/,.,.
COc1cc2c(cc1NC(=O)COC(=O)C(CCSC)NC(=O)c1ccccc1Cl)oc1ccccc12 (stereo not drawn),.,.,62.2,.,.,.
Cc1ccnc(NC(=O)Nc2ccc(Br)cc2Cl)c1,.,48,.,.,/,.
CC(=O)NNc1nc(-c2ccccc2)c2cc(Cl)ccc2n1,.,.,/,.,.,.
Nc1c(C(=O)NC2CC2)sc2nc3c(c(-c4ccco4)c12)CC/C3=C/c1ccco1,.,.,/,83,/,/
C=CCNc1ncnc2c1ncn2C1OC(CO)C(O)C1O (stereo not drawn),.,.,/,.,/,/
CCOc1ccc(S(=O)(=O)N2CCC(C(=O)NCCc3ccc(OC)c(OC)c3)CC2)cc1,.,.,.,.,.,.
NC(=O)c1sc2nccc(Nc3ccccc3)c2c1N,.,65.3,/,.,/,/
COc1cc(CNCCCN2CCOCC2)cc(Br)c1OCc1ccc(Cl)cc1,.,.,.,.,.,99
C[C@@H]1CCCCO[C@@H](CN(C)Cc2ccc(Cl)c(Cl)c2)[C@@H](C)CN([C@H](C)CO)C(=O)c2cc(NC(=O)Nc3ccc(C(F)(F)F)cc3)ccc2O1,/,/,.,/,.,.
CCOc1cc(/C=C/C(=O)c2ccc(C)cc2)ccc1OCC(=O)N(C)C,.,.,.,59,.,.
CC(=O)c1c(OC(=O)c2ccc(C)cc2)c2ccccc2n1C,.,.,/,.,.,.
CCn1c2ccccc2c2cc(NC(=O)c3cc(OC)c(OC)c(OC)c3)ccc21,.,.,/,.,.,.
C/C=C/c1cnc2c(c1)C(=O)N([C@H](C)CO)C[C@@H](C)[C@@H](CN(C)S(=O)(=O)c1ccccc1)O2,/,/,/,/,.,.
O=C(CCc1ccccc1)c1ccc2c(c1)OCCCO2,.,.,/,.,/,/
O=C(Nc1cc(Oc2ccc(Cl)cc2)cc([N+](=O)[O-])c1)c1ccco1,57,.,.,57,/,.
Cc1cc(C(=O)COC(=O)c2ccccc2Br)c(C)n1CC1CCCO1 (stereo not drawn),71,75,.,92,.,92
O=C(C[C@@H]1C[C@@H]2c3cc(NC(=O)Nc4ccc(C(F)(F)F)cc4)ccc3O[C@@H]2[C@@H](CO)O1)NCC1CC1,/,/,.,/,.,.
C[C@@H]1CCCCO[C@@H](CN(C)S(=O)(=O)c2ccccc2)[C@@H](C)CN([C@H](C)CO)C(=O)c2cc(NC(=O)Nc3ccc(C(F)(F)F)cc3)ccc2O1,/,/,.,/,.,.
